A selection: hits, their analogues and other compounds. The true share with any hit is near 3.4%.
H9c2 protect: myocardial damage modulation in H9c2 cells; H9c2 cardiomyocytes, H2O2 injury protection, ATPLite, 2 h; protection from H2O2 cell death, % at 20 µM; 0.63% of 360,000 active; AID 588492;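 active means compounds giving at least 50% protection of heart cells from peroxide-induced death in the single-dose screen, raw or plate-pattern-corrected value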;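 further: 0% = DMSO wells with peroxide and 100% = DMSO wells without peroxide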
GAA850 FXN act: increases GAA850 frataxin promoter reporter activity; AID 540364; activation, % at 6 µM; HEK293 lucGAA850 FXN promoter luciferase reporter, 24 h; percent of 10 µM SAHA response; 0.56% of 360,000 active;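 active means activation above the average of all compounds screened plus 3 SD, cutoff fixed separately per campaign, cut at about 7.5% in these data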;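 further: 0% = DMSO wells and 100% = 10 µM SAHA wells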
SMARCA2 activ: increases SMARCA2 function in MMTV reporter cells | MG213 cells, MMTV-luciferase reporter, dexamethasone, overnight | activation, % at 9.1 µM | 1% of 370,000 active; in the data active means activation above about 7.8%;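 further: 0% = vehicle wells and 100% = reference activator wells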
NR2F2 inh: NR2F2 (human) inhibition, primary screen; P24468; HEK293T NGFI-A luciferase reporter, luminescence; inhibition, % at 8.6 µM; 0.7% of 370,000 active; AID 686940;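 active means inhibition above a per-plate cutoff, mean inhibition of test wells between control levels plus 3 SD, cut at about 38% in these data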;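 further: cells cotransfected with COUP-TFII expression vector driving the NGFI-A reporter; 0% = median of COUP-TF2 test wells and 100% = reporter-only cells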
GalR3 antag: antagonists of human GalR3. inhibition, % at 3 µM. 0.44% of 360,000 active. HEK293 GalR3-CNG cAMP membrane potential fluorescence; galR3 body fused to GalR1 C-terminus;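 active means inhibition above the screen-wide average plus 3 SD, cut at about 13% in these data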;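 further: forskolin and galanin both at EC90 stimulate the cells; cAMP rise reported by CNG channel membrane potential dye signal; 0% = forskolin plus galanin with DMSO and 100% = forskolin alone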
Target sequence (O60755 1-299 limits assumed): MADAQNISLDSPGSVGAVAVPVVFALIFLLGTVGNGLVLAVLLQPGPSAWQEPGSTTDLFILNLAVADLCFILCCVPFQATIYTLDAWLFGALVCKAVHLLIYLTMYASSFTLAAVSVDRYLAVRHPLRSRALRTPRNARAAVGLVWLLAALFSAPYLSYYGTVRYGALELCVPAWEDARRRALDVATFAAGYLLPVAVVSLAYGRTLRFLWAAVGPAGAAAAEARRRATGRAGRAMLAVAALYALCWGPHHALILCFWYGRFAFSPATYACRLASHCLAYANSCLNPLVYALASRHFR
Gli-Sufu antag: Gli-Sufu pathway antagonism | AID 588413 | Sufu-KO-LIGHT fibroblasts, Gli luciferase reporter luminescence | inhibition, % at 5 µM | 0.74% of 340,000 active;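 active means inhibition above about 55%, limit read from the data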;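 further: 0% = DMSO-treated cells and 100% = wells with medium but no cells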
* = called active by the depositor; nt = no result shown.

SMILES	H9c2 protect	GAA850 FXN act	SMARCA2 activ	NR2F2 inh	GalR3 antag	Gli-Sufu antag
O=C(CSc1nnc(-c2cccnc2)o1)c1cc2ccccc2oc1=O	51*	3	0	0	-1	7
COc1ccc(C(=O)NN/C=C/C(=O)c2ccc(Br)cc2)cc1	58*	4	-1	2	-5	nt
N#CCCN(C(=O)COC(=O)CCc1nc2ccccc2c(=O)[nH]1)c1ccccc1F	58*	-1	-2	-10	-7	-18
Cc1ccc(-c2n[nH]c(Cc3ccccc3)n2)cc1	-4	6	7.9*	-44	-9	-21
C=CCNc1nc(N)c(C(=C(C#N)C#N)c2ccc(Br)cc2)s1	56*	-1	0	-3	-2	-2
CCN(CC)c1ccc(N)cc1	-11	-1	nt	nt	nt	61*
O=C(O)COn1c(-c2ccccc2)nc2ccc([N+](=O)[O-])cc21	7	2	7.8*	-44	-3	-79
CCOC(=O)C1CCN(c2cc3c(cc2NC(=O)c2ccc(OC)c(OC)c2)n(C)c(=O)n3C)CC1	54*	-1	-3	-13	-2	20
Cc1ccccc1OC(=O)c1cccnc1	-2	2	-1	-20	-5	12
COC(=O)c1sc(Nc2ccccc2)nc1C	-6	9.9*	2	-17	0	-27
C[C@H]1[C@H](c2ccccc2)Oc2cccc(N3CCCC3)c2S(=O)(=O)N1Cc1cccc(F)c1	nt	nt	-1	6	-5	nt
COc1cc2ccnc(C=NO)c2cc1OC	16	0	-4	14	1	nt
CC(CN1CCOCC1)OC(=O)COc1ccc(F)cc1 (stereo not drawn)	6	1	-1	-3	-6	1
COc1ccc(N2CCN(C(=O)CSc3nnc(-c4cccnc4)n3-c3ccc(F)cc3)CC2)cc1	2	-2	7.9*	-4	-4	6
COC(=O)c1c(NC(=O)COc2ncnc3ccccc23)sc(C)c1C	-4	0	-2	10	1	-26
Nc1nccc(-c2ccc(-n3cnc4ccccc43)cc2)n1	2	-5	-3	42*	2	-34
COc1cccc(/C=N/NC(=O)c2c(C)nc3ccc(Br)cn23)c1O	58*	-11	nt	nt	nt	88*
C=CCN1CCc2c(cc(O)c(O)c2Br)[C@@H](c2ccccc2)C1	60*	4	1	8	0	17
COc1ccc(CC(=O)Nc2cccc(-c3nnc(-c4ccc(C)cc4)o3)c2)cc1OC	4	0	-3	-1	2	2
CNc1nc2cc([N+](=O)[O-])c([N+](=O)[O-])cc2nc1NC	-27	-6	-3	4	0	84*
O=C1C=C(N2CCOCC2)c2cccc3cccc1c23	61*	4	-6	0	-3	nt
COC(=O)c1[nH]c2cc(OC)c(OC)cc2c1/C=N/Nc1ccccc1	75*	2	-1	-3	-6	4
C=C1C(=O)[C@@]23[C@H](O)C[C@@H]4C(C)(C)CC[C@H](O)[C@]4(C)[C@@H]2C[C@H](O)[C@@H]1[C@H]3O	7	-3	3	-17	1	28
Cc1cc(-c2ccccc2)nc2[n+]1CCN2C	-2	1	-2	7	-10	3
COc1cccc(NC(=O)NC2(C(F)(F)F)Oc3ccccc3O2)c1	75*	4	-3	3	-3	44
SMILES	H9c2 protect	GAA850 FXN act	SMARCA2 activ	NR2F2 inh	GalR3 antag	Gli-Sufu antag
CCC(=O)Nc1ccc(N2CCN(C(=O)c3ccccc3C)CC2)cc1	-2	0	-1	5	-6	-3
C[C@@H]1CN([C@@H](C)CO)C(=O)c2cc(NC(=O)Nc3ccccc3)ccc2O[C@H]1CN(C)C(=O)Nc1cccc2ccccc12	90*	-1	nt	nt	nt	-13
COc1cc2nc(Nc3ccc(C)c(C)c3)nc(N)c2cc1OC	-3	0	6	6	-15	9
O=c1c2sccc2n(Cc2cc(=O)n3ccccc3n2)c(=O)n1-c1ccccc1	18	-1	4	7	-1	4
O=C(Cc1n[nH]c(=O)c2ccccc12)OCC(=O)c1ccc2c(c1)OCCO2	66*	0	1	-12	-3	2
COc1ccccc1NC(=O)CSc1ccc2nnc(-c3ccc(C)cc3)n2n1	69*	1	-3	14	-2	0
CN1CCc2cc(Cl)c(O)cc2[C@@H](c2ccccc2)C1	24	-1	-6	3	nt	-4
NS(=O)(=O)c1ccc(CCNC(=O)c2ccncc2)cc1	6	4	2	6	8	-16
COc1ccc(N(C(=O)CCl)C(C(=O)NCCc2ccccc2)c2cccs2)cc1 (stereo not drawn)	-10	-12	-6	5	1	95*
O=C(CN1CC(=O)Oc2ccccc21)OCC(=O)c1ccc(Br)cc1	57*	2	2	-9	-2	2
Cc1cc(-c2nc3ccccc3s2)ccc1N	-19	0	0	-19	-7	-59
CC(=O)Oc1ccc2c(C)cc(=O)oc2c1	61*	1	-1	5	6	-1
Cc1ccccc1NC(=O)COC(=O)CCc1nc2ccccc2c(=O)[nH]1	65*	0	0	15	-5	6
C=CCN1[C@H](C#N)[C@@H](c2ccc(C#Cc3cccnc3)cc2)[C@H]1CO	nt	nt	0	7	nt	nt
COc1ccc(CCNc2cc(N3CCN(C(=O)c4ccccc4F)CC3)ccc2[N+](=O)[O-])cc1OC	-24	-6	0	19	-4	-13
COc1cccc(C(NC(C)=O)c2nc(-c3cccc(C(=O)O)c3)cs2)c1 (stereo not drawn)	-5	-1	-6	-27	-4	nt
CC(C)Cc1ccc(C(C)C(=O)Nc2nccs2)cc1 (stereo not drawn)	-8	0	-3	2	-6	10
Cc1c(/C=N/NC(=O)c2ccc(O)cc2)c2ccccn2c1C(=O)c1ccc(F)cc1	54*	-3	0	-4	-4	-21
O=C(NCCc1ccccc1)c1ccc(Cl)c(S(=O)(=O)N2CCCC2)c1	-9	5	nt	nt	nt	-33
COc1cc(-c2cc(N)n(S(=O)(=O)c3ccc(F)cc3)n2)cc(OC)c1OC	-10	0	-1	-26	1	11
CCOC(=O)C1=C(C)NC(=O)NC1c1ccc([N+](=O)[O-])o1 (stereo not drawn)	-1	1	1	-12	1	3

Screening results as filed in PubChem.
